Screening data deposited in PubChem BioAssay by National Center for Advancing Translational Sciences (NCATS).
PKM2 activator – qHTS Assay for Activators of Human Muscle isoform 2 Pyruvate Kinase. purified PKM2, Kinase-Glo ATP luminescence, activation; response scale: 0% is enzyme alone, no compound. actives 0.34% (n = 260,000). Potency, µM (doses to about 57.5 µM), most hits filed as activators; note: nearly all actives have a fitted effect of over 55% in size
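hPK-M2, >95% pure; 0.1 mM ADP / 0.5 mM PEP final; imidazole pH7.2 buffer w/ 7 mM MgCl2, 50 mM KCl; 1 h RT; Kinase-Glo lum. Intermediate enzyme activity for dual inhibitor/activator qHTS.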
A-T KAP1 phos – qHTS Assay for Identifying a Potential Treatment of Ataxia-Telangiectasia; F2112 A-T fibroblasts, KAP-1 phosphorylation AlphaLISA; neocarzinostatin DNA damage 30 min before lysis; Potency, µM (doses to about 57.5 µM), hits mostly activators; actives 0.19% (n = 320,000); note: nearly all actives have a fitted effect of over 45% in size
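ATM-like activity read as KAP-1 phosphorylation via AlphaLISA donor/acceptor antibody pairs after lysis and 6 hr at 25C. Cells were ATM-null patient fibroblasts (F2112, hTERT), dosed 60 min, then exposed to the DSB inducer NCS for 30 min.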
Pin1 inh – qHTS Assay to Find Inhibitors of Pin1; Peptidyl-prolyl cis-trans isomerase NIMA-interacting 1 (Homo sapiens), Q13526; Pin1 FP peptide displacement, HiFluor488, 10 min; Potency, µM (series often up to 115 µM), actives largely listed as inhibitors; actives 0.009% (n = 390,000); active = well fitted inhibition curve with a large enough effect in the polarisation, with a control signal flat, not every such curve was filed as active; inconclusive = small, poorly fitted or top-dose-only effect, or effect the other way, or a change in a side signal; inactive = no such curve, though single readings can be large or run the other way; the % refers to the polarisation
Target sequence (Q13526 whole entry, looked up): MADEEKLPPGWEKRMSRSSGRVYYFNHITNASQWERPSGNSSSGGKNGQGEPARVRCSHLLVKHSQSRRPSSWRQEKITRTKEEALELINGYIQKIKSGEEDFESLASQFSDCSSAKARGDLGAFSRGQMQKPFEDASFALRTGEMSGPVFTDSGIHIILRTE
PTAP TSG101 blk – qHTS Assay for Iinhibitors of HIV-1 Budding by Blocking the Interaction of PTAP/TSG101. Tumor susceptibility gene 101 protein (Homo sapiens), Q99816. Fluorescence polarization, FITC-PTAP peptide / Tsg101 binding. Potency, µM (titrated, usually from 115 µM), hits mostly inhibitors. 340,000 tested, under 10 active. AID 493005, 2010; active = well fitted inhibition curve with a large enough effect in the main read-out, with a control signal flat, not every such curve was filed as active; inconclusive = small, poorly fitted or top-dose-only effect, or effect the other way, or a change in a side signal; inactive = no such curve, though single readings can be large or run the other way
Target sequence (Q99816 whole entry, looked up): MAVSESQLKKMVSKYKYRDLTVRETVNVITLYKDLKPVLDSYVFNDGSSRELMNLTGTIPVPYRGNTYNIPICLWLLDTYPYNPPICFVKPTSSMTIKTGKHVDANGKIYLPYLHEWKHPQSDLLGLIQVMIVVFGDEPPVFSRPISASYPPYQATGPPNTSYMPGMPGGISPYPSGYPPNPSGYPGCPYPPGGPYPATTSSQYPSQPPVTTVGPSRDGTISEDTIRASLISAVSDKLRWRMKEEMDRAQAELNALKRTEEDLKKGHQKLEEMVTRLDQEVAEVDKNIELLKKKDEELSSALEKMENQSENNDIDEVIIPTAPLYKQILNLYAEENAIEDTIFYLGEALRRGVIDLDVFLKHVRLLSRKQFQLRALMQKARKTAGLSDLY
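Fluorescence anisotropy tracks displacement of a FITC-tagged PTAP peptide (50 nM) from the Tsg101 binding domain (10 uM), following a 20 min room-temperature incubation at pH 7.5.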
Hits are given with their value; – = inactive; ? = inconclusive; · = no result shown. Only some compounds are listed: those with a hit (about 0.39% of all), similar ones and a draw of the others. Unless noted, calls come from the whole dose curve; as a rule, active = well fitted activation curve with a large enough effect; inconclusive = small, poorly fitted or top-dose-only effect; inactive = no such curve, though single readings can be large or run the other way.

SMILES | PKM2 activator | A-T KAP1 phos | Pin1 inh | PTAP TSG101 blk
c1ccc(CCc2nn3c(Cn4cnc5ccccc54)nnc3s2)cc1 | ? | – | ? | –
COc1cc(-c2ccc3ncnc(N(C)Cc4csc(C)n4)c3c2)cc(OC)c1OC | · | · | – | ·
COc1ccc(C(=O)N(Cc2ccccc2)Cc2cccs2)c(O)c1 | · | · | – | ·
O=C(NCc1ccc2c(c1)OCO2)C1CCN(S(=O)(=O)c2cccs2)CC1 | 8.9µM | – | – | –
CCCCNC(=S)NCCCc1cnc[nH]1 | · | · | – | ·
COc1cccc(NC(=O)CSc2ccc3nnc(-c4ccncc4)n3n2)c1 | 1.8µM | – | – | –
Cc1cc2c(cc1S(=O)(=O)NCc1ccc(F)cc1)n(C)c(=O)c(=O)n2C | · | · | – | ·
CC(C)(C)OC(=O)NCCCCCc1nnc(SCC(=O)Nc2cccc(Cl)c2)o1 | 25µM | – | – | –
CN(C)S(=O)(=O)c1cccc(-n2sc3ccccc3c2=O)c1 | 2.82µM | – | – | –
O=[S+]([O-])(c1ccc2c(c1)OCCO2)N1CCN([S+](=O)([O-])c2c(F)cc(F)cc2Br)CC1 | · | · | – | ·
O=S(=O)(c1cnc(Cl)c(Cl)c1)N1CCc2ccccc21 | 3.5µM | – | – | –
CCCN1CN(c2ccccc2)C(=S)N(c2ccccc2)C1 | – | 1.12µM | – | –
CN1C(=O)Cc2cc(S(=O)(=O)NCc3c(F)cccc3Cl)ccc21 | 14µM | – | – | –
CCOc1ccc(-c2nnn(CC(=O)N3CCCC(C)C3)n2)cc1 (stereo not drawn) | – | – | – | –
Nc1ccc2nc(CCCCCCCCc3nc4ccc(N)cc4[nH]3)[nH]c2c1 | ? | – | – | –
CCOC(=O)c1c(-c2ccc(C)o2)csc1NC(=O)COC(=O)c1cccs1 | 3.2µM | – | – | –
CC(=O)N1CCc2cc(S(=O)(=O)Nc3ccc(C)c(C)c3)ccc21 | · | · | – | ·
c1ccc(C2CC(c3cccs3)=NN2c2ccccc2)cc1 (stereo not drawn) | – | 20µM | ? | ?
COc1ccc(N=C2S/C(=C\c3ccc(OCC(=O)O)cc3)C(=O)N2CCc2c[nH]c3ccccc23)cc1 | 2.8µM | – | · | –
COc1ccc(C(=O)O)cc1COc1ccc(NC(C)=O)cc1 | · | · | – | ·
CC(=O)C1CCN(c2ncc(-c3ccc4c(c3)OCCCO4)s2)CC1 | · | · | – | ·
Cc1ccc2[nH]c(=O)c3cc(C(=O)N4CCN(C(=O)c5ccco5)CC4)sc3c2c1 | 16µM | – | – | –
O=C(O)C1Nc2c(C(=O)N3CCOCC3)cccc2C2C=CCC12 (stereo not drawn) | – | – | ? | –
CN1CCN(c2ccc(CNc3nn4c(=O)c5ccccc5nc4s3)cc2)CC1 | · | · | – | ·
Cc1cccc(/C=C(\c2nc3ccccc3[nH]2)S(=O)(=O)c2ccccc2)c1 | – | 35µM | – | –
SMILES | PKM2 activator | A-T KAP1 phos | Pin1 inh | PTAP TSG101 blk
C[C@H](NC(=O)c1nc[nH]c1C(=O)N[C@@H](Cc1ccccc1)C(=O)OCc1ccccc1)C(=O)OCc1ccccc1 | – | – | – | –
N#Cc1c(Cl)cccc1Oc1ccc([S+](=O)([O-])N2CCN([S+](=O)([O-])c3c(F)cccc3F)CC2)cc1 | · | · | – | ·
Cn1c(CCNC(=O)c2ccco2)nc2cc(NS(=O)(=O)c3ccc(Cl)cc3)ccc21 | 16µM | – | – | –
COc1ccc(-c2cc(C(F)(F)F)nc(N3CCN(C)CC3)n2)cc1OC | – | – | – | –
Cc1cccc(C)c1NC(=S)NCCc1ccc(O)c(O)c1 | 28.2µM | – | – | –
Cc1ccc2cc(CN(C)S(C)(=O)=O)c(=O)[nH]c2c1 | – | – | – | –
Cc1ccc(S(=O)(=O)Nc2ccc(-c3nnc(SCC#N)n3C)cc2)cc1 | 20µM | – | – | –
Cc1cc(C)c(C#N)c(SCCS(=O)(=O)c2ccc(C(C)(C)C)cc2)n1 | – | – | – | –
COC(=O)c1ccc(C(=O)Nc2ccc(F)cc2)cc1 | · | 28.2µM | – | –
Cc1ccc(-c2nc3cnccn3c2Nc2ccccc2)o1 | – | – | – | –
CN1CCc2sc(NC(=O)Cc3ccccc3)c(C(=O)Nc3ccc(Cl)cc3)c2C1 | · | · | – | ·
CN(C)CCCN(CCCN(C)C)C(=S)Nc1ccc(S(=O)(=O)N2CCOCC2)cc1 | – | 18µM | – | –
O=C1CCc2cc(S(=O)(=O)Nc3cccc(-c4ccccc4)c3)ccc2N1 | · | · | – | ·
CN(C)c1cc(Nc2ccc(O)cc2)c([N+](=O)[O-])c2nonc12 | – | 7.1µM | – | –
C=Cc1c(C)c2cc3[nH]c(cc4nc(cc5nc(cc1[nH]2)C(C)=C5CCC(=O)O)C(CCC(=O)O)=C4C)c(C)c3C=C | · | 31.6µM | 31.6µM | –
CN1CCN(S(=O)(=O)c2ccc3c(c2)OCCO3)CC1 | – | – | – | –
C=C(C(=O)c1ccccc1)C(C)C(=C)C(=O)c1ccccc1 | – | 28µM | – | –
COc1ccc(C2CC(c3cccs3)=NN2c2ccc(C=O)cc2)cc1 (stereo not drawn) | – | 25.1µM | ? | ?
O=S(=O)(c1ccc2c(c1)OCCO2)N1CCN(c2cccc(Cl)c2)CC1 | 2.8µM | · | – | –
CSc1nc2ccc(NS(=O)(=O)c3ccc4c(c3)OCCO4)cc2s1 | 16µM | – | – | –
Cc1nc2ccccc2c(=O)n1/N=C/c1ccc([N+](=O)[O-])o1 | – | – | · | ·
COc1cccc(N2C(=O)c3ccccc3C2=O)n1 | · | · | – | ·
O=S1(=O)c2ccccc2N=NN1Cc1ccc(Cl)c(Cl)c1 | – | · | · | ·
CCn1nc(C)c(/C=N/NC(=O)Cn2cncn2)c1C | – | 3.16µM | – | –
C=CCc1cccc(CNc2nc3ccccc3n2CC)c1O | ? | – | – | –
SMILES | PKM2 activator | A-T KAP1 phos | Pin1 inh | PTAP TSG101 blk
O=C1C=C(Nc2ccccc2)c2ccccc2C1=O | – | 35µM | – | –
NCCCNc1ncnc2ccc(-c3ccc4c(c3)OCO4)cc12 | · | · | – | ·
O=C(NCCOC(=O)c1ccc(C(=O)OCCNC(=O)c2cccnc2)s1)c1cccnc1 | 16µM | – | – | –
C=CCn1c(N)c(C(=O)NCc2ccco2)sc1=S | 8.91µM | – | – | ·
COc1ccc2sc(-c3ccc(N(C)C)cc3)c(C#CCCO)c2c1 | · | 25µM | – | –
Cc1ccc(/C=c2/sc3nnc(-c4ccccc4Cl)n3c2=O)o1 | 8.9µM | – | – | –
COc1ccc(S(=O)(=O)N2CCC(C(=O)NCCC(=O)Nc3cccc(OC)c3)CC2)cc1 | · | – | – | –
CC(=O)Nc1sc2c(c1-c1ccco1)CCNC2 | · | · | – | ·
Cc1ccc(-n2c(N)c(C(=O)NCc3ccco3)sc2=S)cc1 | – | – | – | –
COc1ccc2nc3c(cc2c1)c(NC(=O)C1CCCO1)nn3CC(C)C (stereo not drawn) | – | 35µM | – | –
CNC(=S)N1N=C(c2ccc(C)cc2)CC1c1ccc(OC)cc1 (stereo not drawn) | 22µM | – | – | –
C=CCc1cccc(CNc2nc3ccccc3n2CCC)c1O | 28µM | ? | – | –
CSc1nc2ccc(NS(=O)(=O)c3c(Cl)cccc3Cl)cc2s1 | ? | – | – | –
